Laboratory results: the supplement of paper PMC8728848
The sample as a whole holds a higher share of the strongest signals than the screen did.

What was measured:
Assay in all cases: glycan array binding signal (z-score within array); higher = stronger binding
Conditions in all cases: glycan notation: IUPAC condensed, linker removed
[1] = molecular target: Fuc(a1-2)Gal(b1-3)GlcNAc(b1-2)Man(a1-3)[Fuc(a1-2)Gal(b1-3)GlcNAc(b1-2)Man(a1-6)]Man(b1-4)GlcNAc(b1-4)GlcNAc
Summary of the method: (§1)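 Negative Z-scores can be read as non-binding. The Z-score is calculated within each array and then averaged across arrays of one protein sequence at different concentrations or buffers and across linkers. Arrays, 3228 in all, were curated from the Consortium for Functional Glycomics database and kept only where the protein sequence was available.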

Fuc(a1-2)Gal(b1-4)GlcNAc = molecular target: Fuc(a1-2)Gal(b1-4)GlcNAc
Summary of the method: as §1

[2] = molecular target: Fuc(a1-2)Gal(b1-4)GlcNAc(b1-2)[Fuc(a1-2)Gal(b1-4)GlcNAc(b1-4)]Man(a1-3)[Fuc(a1-2)Gal(b1-4)GlcNAc(b1-2)Man(a1-6)]Man(b1-4)GlcNAc(b1-4)GlcNAc
Summary of the method: as §1

[3] = molecular target: Fuc(a1-2)Gal(b1-4)GlcNAc(b1-3)Gal(b1-4)GlcNAc
Summary of the method: as §1

[4] = molecular target: Fuc(a1-2)Gal(b1-4)[Fuc(a1-3)]GlcNAc
Summary of the method: as §1

[5] = molecular target: Fuc(a1-2)[Gal(a1-3)]Gal(b1-3)GlcNAc(b1-3)GalNAc
Summary of the method: as §1

[6] = molecular target: Fuc(a1-2)[Gal(a1-3)]Gal(b1-4)GlcNAc(b1-3)[Fuc(a1-2)[Gal(a1-3)]Gal(b1-4)GlcNAc(b1-6)]GalNAc
Summary of the method: as §1

[7] = molecular target: Fuc(a1-2)[Gal(a1-3)]Gal(b1-4)[Fuc(a1-3)]GlcNAc(b1-3)GalNAc
Summary of the method: as §1

[8] = molecular target: Fuc(a1-2)[GalNAc(a1-3)]Gal(b1-3)GlcNAc
Summary of the method: as §1

[9] = molecular target: Fuc(a1-2)[GalNAc(a1-3)]Gal(b1-4)GlcNAc(b1-3)Gal(b1-4)GlcNAc
Summary of the method: as §1

Fuc(b1-3)GlcNAc = molecular target: Fuc(b1-3)GlcNAc
Summary of the method: as §1

[10] = molecular target: Gal(a1-3)Gal(b1-4)GlcNAc(b1-2)Man(a1-3)[Gal(a1-3)Gal(b1-4)GlcNAc(b1-2)Man(a1-6)]Man(b1-4)GlcNAc(b1-4)GlcNAc
Summary of the method: as §1

Gal(b1-2)Gal = molecular target: Gal(b1-2)Gal
Summary of the method: as §1

Gal(b1-3)Gal(b1-4)GlcNAc = molecular target: Gal(b1-3)Gal(b1-4)GlcNAc
Summary of the method: as §1

[11] = molecular target: Gal(b1-3)Gal(b1-4)GlcNAc(b1-2)Man(a1-3)[Gal(b1-3)Gal(b1-4)GlcNAc(b1-2)Man(a1-6)]Man(b1-4)GlcNAc(b1-4)GlcNAc
Summary of the method: as §1

Gal(b1-3)GlcNAc = molecular target: Gal(b1-3)GlcNAc
Summary of the method: as §1

[12] = molecular target: Gal(b1-3)GlcNAc(b1-3)GalNAc
Summary of the method: as §1

Gal(b1-3)GlcNAc6S = molecular target: Gal(b1-3)GlcNAc6S
Summary of the method: as §1

[13] = molecular target: Gal(b1-3)[Neu5Ac(a2-6)]GalNAc
Summary of the method: as §1

[14] = molecular target: Gal(b1-4)GalNAc(b1-3)[Fuc(a1-2)]Gal(b1-4)GlcNAc
Summary of the method: as §1

[15] = molecular target: Gal(b1-4)GlcNAc(b1-2)Man(a1-6)Man(b1-4)GlcNAc(b1-4)GlcNAc
Summary of the method: as §1

[16] = molecular target: Gal(b1-4)GlcNAc(b1-2)Man(a1-6)[GlcNAc(b1-2)Man(a1-3)]Man(b1-4)GlcNAc(b1-4)GlcNAc
Summary of the method: as §1

[17] = molecular target: Gal(b1-4)GlcNAc(b1-3)Gal(b1-4)Glc
Summary of the method: as §1

[18] = molecular target: Gal(b1-4)GlcNAc(b1-3)Gal(b1-4)GlcNAc(b1-3)Gal(b1-4)GlcNAc(b1-3)Gal(b1-4)GlcNAc(b1-2)Man(a1-3)[Gal(b1-4)GlcNAc(b1-3)Gal(b1-4)GlcNAc(b1-3)Gal(b1-4)GlcNAc(b1-3)Gal(b1-4)GlcNAc(b1-2)Man(a1-6)]Man(b1-4)GlcNAc(b1-4)[Fuc(a1-6)]GlcNAc
Summary of the method: as §1

[19] = molecular target: Gal(b1-4)GlcNAc(b1-3)Gal(b1-4)GlcNAc(b1-3)Gal(b1-4)GlcNAc(b1-3)Gal(b1-4)GlcNAc(b1-3)Gal(b1-4)GlcNAc(b1-3)Gal(b1-4)GlcNAc(b1-2)Man(a1-3)[Gal(b1-4)GlcNAc(b1-3)Gal(b1-4)GlcNAc(b1-3)Gal(b1-4)GlcNAc(b1-3)Gal(b1-4)GlcNAc(b1-3)Gal(b1-4)GlcNAc(b1-3)Gal(b1-4)GlcNAc(b1-2)Man(a1-6)]Man(b1-4)GlcNAc(b1-4)GlcNAc
Summary of the method: as §1

[20] = molecular target: Gal(b1-4)GlcNAc(b1-3)Gal(b1-4)GlcNAc(b1-3)GalNAc
Summary of the method: as §1

[21] = molecular target: Gal(b1-4)GlcNAc(b1-3)Gal(b1-4)GlcNAc(b1-3)[Gal(b1-4)GlcNAc(b1-3)Gal(b1-4)GlcNAc(b1-6)]GalNAc
Summary of the method: as §1

[22] = molecular target: Gal(b1-4)GlcNAc(b1-3)[Gal(b1-4)GlcNAc(b1-6)]GalNAc
Summary of the method: as §1

Gal(b1-4)GlcNAc6P = molecular target: Gal(b1-4)GlcNAc6P
Summary of the method: as §1

B1: AAL (Agrocybe aegerita), Q6WY08 (protein)
chain: MQGVNIYNISAGTSVDLAAPVTTGDIVTFFSSALNLNAGAGNPNNTTLNLFAENGAYLLHIAFRLQENVIIFNSRQPDGPWLVEQRVSDVANQFAGIDGKAMVTVFDHGDKYQVVINEKTVIQYTKQISGLTLSLSYNATEETSIFSTVVEAVTYTGLALEHHHHHH
[1]
  glycan array binding signal (z-score): -0.105
Fuc(a1-2)Gal(b1-4)GlcNAc
  glycan array binding signal (z-score): -0.146
[2]
  glycan array binding signal (z-score): -0.119
[3]
  glycan array binding signal (z-score): -0.138
[4]
  glycan array binding signal (z-score): -0.147
[5]
  glycan array binding signal (z-score): -0.119
[6]
  glycan array binding signal (z-score): -0.138
[7]
  glycan array binding signal (z-score): -0.136
[8]
  glycan array binding signal (z-score): -0.152
[9]
  glycan array binding signal (z-score): -0.112
Fuc(b1-3)GlcNAc
  glycan array binding signal (z-score): -0.123
[10]
  glycan array binding signal (z-score): 7.5
Gal(b1-2)Gal
  glycan array binding signal (z-score): -0.141
Gal(b1-3)Gal(b1-4)GlcNAc
  glycan array binding signal (z-score): -0.135
[11]
  glycan array binding signal (z-score): 6.91
Gal(b1-3)GlcNAc
  glycan array binding signal (z-score): -0.146
[12]
  glycan array binding signal (z-score): -0.149
Gal(b1-3)GlcNAc6S
  glycan array binding signal (z-score): -0.129
[13]
  glycan array binding signal (z-score): -0.159
[14]
  glycan array binding signal (z-score): -0.135
[15]
  glycan array binding signal (z-score): -0.162
[16]
  glycan array binding signal (z-score): -0.145
[17]
  glycan array binding signal (z-score): -0.142
[18]
  glycan array binding signal (z-score): -0.096
[19]
  glycan array binding signal (z-score): -0.099
[20]
  glycan array binding signal (z-score): -0.131
[21]
  glycan array binding signal (z-score): -0.125
[22]
  glycan array binding signal (z-score): -0.153
Gal(b1-4)GlcNAc6P
  glycan array binding signal (z-score): -0.163
